According to PubChem BioAssay:
“And” between values parts separate entries of the source, which are not always exact repeats. Identical values can stand only once. More than one record can exist for a structure, and the calls need not agree. The source made the active and inactive calls. Unless noted, no rule for the calls is given here.

Experiments:
[1] = blockers of cellular phospholipid synthesis – cell-based, LOPAC library, screen 4, primary screen (AID 1347384); conditions: animal cells, phospholipid biosynthesis inhibition screen; at 10 µM
[2] = liver-stage malaria parasite load reduction – cell-based, known kinase inhibitor set, luminescence, hepatoma host viability (AID 624392); conditions: Plasmodium liver stage in hepatoma cells, luciferase luminescence, concentration not given here; liver cell % of control: measured here: host liver cell viability; parasite % of control: stronger effect = lower value;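 also: infected cells incubated roughly two days before readout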
[3] = system: Hepatitis C virus NS3 helicase; test: blockers of NS3h binding to ssDNA – biochemical, fluorescence polarization, LOPAC1280 library, primary screen (AID 687035; in the data active = inhibition above about 37%); conditions: Purified HCV NS3 helicase, Cy5-dT15 ssDNA binding fluorescence polarization; stronger effect = higher value; concentration not given here
[4] = compounds altering Cy5-DNA-NS3h complex signal – biochemical, LOPAC1280, artefact control for HCV NS3 helicase inhibitor project (AID 687037); conditions: Cy5-DNA-NS3h complex fluorescence interference counterscreen
[5] = growth inhibition, single agents and combos, LFS_MB_1R, cell-based, cisplatin or BGB combos, synergistic combos for chromothripsis tumors (AID 1671452; in the data active = inhibition above about 80%;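 also: cells exposed for 96 hours before readout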); conditions: LFS_MB_1R medulloblastoma cells, stronger effect = higher value
[6] = growth inhibition, single agents and combos, CRL2098, cell-based, BGB or cisplatin IC20 combos, synergistic combos for chromothripsis tumors (AID 1671454; in the data active = inhibition above about 80%;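 also: cells exposed for 96 h before readout; 0% = vehicle DMSO and 100% = killing by high DMSO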); conditions: CRL2098 osteosarcoma cells, drug combinations, stronger effect = higher value
[7] = growth inhibition, single agents and combos, HD-MB03, cell-based, BGB or cisplatin IC20 combos, synergistic combos for chromothripsis tumors (AID 1671455; in the data active = inhibition above about 83%;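 also: 0% = vehicle DMSO and 100% = high DMSO as cytotoxic control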); conditions: HD-MB03 medulloblastoma cells, stronger effect = higher value
[8] = growth inhibition, single agents and combos, UWB1.289, cell-based, BGB or cisplatin combos, synergistic combos for chromothripsis tumors (AID 1671456; in the data active = inhibition above about 80%;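 also: cells exposed to compound for four days; 0% = vehicle DMSO and 100% = killing by high DMSO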); conditions: UWB1.289 ovarian carcinoma cells, stronger effect = higher value
[9] = growth inhibition, single agents and combos, LFS_MB_2R, cell-based, cisplatin combos, synergistic combos for chromothripsis tumors (AID 1671457; in the data active = inhibition above about 80%;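 also: cells exposed to compound for four days before readout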); conditions: LFS_MB_2R medulloblastoma cells, stronger effect = higher value
[10] = UWB1.289_BRCA1 ovarian cancer growth, cell-based, BGB or cisplatin combinations (AID 1671459; in the data active = inhibition above about 80%); conditions: UWB1.289 BRCA1 ovarian carcinoma, drug combinations, stronger effect = higher value
[11] = drug combination toxicity in non-malignant astrocytes – cell-based, BGB or cisplatin IC20 combos, cytotoxicity control for chromothriptic childhood tumor combination screen (AID 1671460; in the data active = inhibition above about 80%;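 also: cells exposed to compounds for 96 hours before viability readout; 0% = vehicle and 100% = killing control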); conditions: Human astrocytes, viability inhibition, drug combinations, at 0.5 µM, stronger effect = higher value
[12] = CRL1545 cell growth, single agent and combined, cisplatin and BGB IC20 combos (AID 1671464; in the data active = inhibition above about 80%;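 also: cells exposed to compound for 96 hours before readout; 0% = vehicle DMSO and 100% = high DMSO killing control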); conditions: CRL1545 osteosarcoma cells, stronger effect = higher value
[13] = compounds altering viability of human ES cells (AID 493140); conditions: human embryonic stem cell survival screen; stronger effect = higher value;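 also: cells exposed to compounds for four days before counting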
[14] = altered dexamethasone sensitivity, NF-kB reporter, cell-based, luciferase, IL-1B stimulus (AID 624486); conditions: IL-1B + dexamethasone, luminescence; percent of negative control (+Dex): actives lie on both sides, concentration not given here; z-score: measured here: IL-1B alone, no Dex;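 as to percent of negative control (+Dex): 100% = mean signal of vehicle control wells on the plate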
[15] = C. elegans survival during P. aeruginosa infection – whole organism (AID 651566);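 also: tested at 14 µM; sign flipped so higher z means a lower ratio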; conditions: C. elegans killed by P. aeruginosa, survival ratio
[16] = pro-inflammatory signaling induction in mouse macrophages – cell-based, murine, luminescence (AID 652131); conditions: murine macrophage pro-inflammatory reporter, stronger effect = higher value
[17] = target: NAD(+) hydrolase SARM1 (Homo sapiens) (UniProt Q6SZW1); test: blocking NAD cleavage by SARM1 SAM-TIR – cell lysate, NAD-Glo luminescence (AID 1508614;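 active = compound whose remaining NAD level is above about 45 nM, limit read from the data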;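 also: higher remaining NAD means stronger inhibition of SARM1 NADase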); conditions: SAM-TIR HEK293T lysate NADase, at 1 µM, stronger effect = higher value
Sequence of NAD(+) hydrolase SARM1 (Homo sapiens) (Q6SZW1 whole entry, looked up): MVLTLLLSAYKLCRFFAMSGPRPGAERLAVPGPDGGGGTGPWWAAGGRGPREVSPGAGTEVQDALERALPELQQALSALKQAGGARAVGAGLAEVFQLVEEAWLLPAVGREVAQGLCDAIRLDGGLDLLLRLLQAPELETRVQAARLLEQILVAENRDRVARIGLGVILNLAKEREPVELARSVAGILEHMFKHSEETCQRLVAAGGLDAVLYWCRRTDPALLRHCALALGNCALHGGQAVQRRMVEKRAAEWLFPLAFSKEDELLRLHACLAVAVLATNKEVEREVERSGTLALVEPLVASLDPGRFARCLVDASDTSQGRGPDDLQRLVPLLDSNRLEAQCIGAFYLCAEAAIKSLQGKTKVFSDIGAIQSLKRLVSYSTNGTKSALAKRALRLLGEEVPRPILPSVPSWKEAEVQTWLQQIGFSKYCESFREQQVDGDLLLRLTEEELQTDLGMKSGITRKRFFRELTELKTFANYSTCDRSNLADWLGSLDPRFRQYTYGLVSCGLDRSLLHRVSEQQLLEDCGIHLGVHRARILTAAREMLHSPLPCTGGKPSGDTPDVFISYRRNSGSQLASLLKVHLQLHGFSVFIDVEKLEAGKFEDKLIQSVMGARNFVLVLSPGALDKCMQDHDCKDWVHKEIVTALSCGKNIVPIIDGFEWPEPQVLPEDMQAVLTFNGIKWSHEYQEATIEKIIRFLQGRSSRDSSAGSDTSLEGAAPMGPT

[18] = chitosan synthesis blockers in C. neoformans – flow cytometry, Cibacron Brilliant Red staining (AID 1347148); conditions: Cryptococcus neoformans chitosan, stronger effect = lower value; at 10 µM unless noted;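 also: compound exposure lasted three days at 37 degrees C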
[19] = compounds altering circadian rhythm period length – cell-based, LOPAC library, luminescence reporter (AID 2774); conditions: circadian reporter cells, at 7 µM, actives lie on both sides;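 also: values are relative to mean of DMSO wells on each plate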
[20] = galactose survival enhancers in mitochondrial complex I cybrids – cell-based, galactose medium, ATP luminescence, primary screen (AID 1645843;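 active = z-score of at least 1.8 in each of two replicates, scored against plate mean and spread of sample wells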;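 also: positive z means more ATP and so rescue of galactose-driven cybrid death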); conditions: complex I mutant cybrid cells, 72 h, stronger effect = higher value
[21] = measured here: combination with BGB IC40, at 0.05 µM
[22] = measured here: combination with cisplatin, at 0.5 µM
[23] = measured here: combination with cisplatin, at 5 µM
[24] = measured here: combination with BGB at IC20, at 0.5 µM
[25] = measured here: combination with cisplatin at IC20, at 0.5 µM
[26] = measured here: combo with BGB at IC20, at 0.5 µM
[27] = measured here: combo with cisplatin at IC20, at 0.5 µM
[28] = measured here: inhibition with BGB combination, at 0.05 µM
[29] = measured here: inhibition with cisplatin combination, at 0.05 µM
[30] = BGB combination, concentration series, at 5 µM
[31] = cisplatin combination, concentration series, at 5 µM
[32] = measured here: combo with BGB IC20
[33] = measured here: combo with cisplatin IC20
[34] = measured here: with BGB IC20 combination, at 0.5 µM
[35] = measured here: with cisplatin IC20 combination, at 0.5 µM

CN(C)c1ccccc1CN1CCCN(Cc2ccccc2N(C)C)C1c1ccncc1
outcome [1]: inactive

CCN(CCO)CCCOc1ccc2c(Nc3cc(CC(=O)Nc4cccc(F)c4)[nH]n3)ncnc2c1
parasite % of control [2]: 144% (inactive) and 137% (inactive) and 97.1% (inactive)

CN1CC(=O)NC1=NC(=O)Nc1cccc(Cl)c1
inhibition [3]: -2% (inactive) | fluorescence ratio (interference) [4]: 1 (inactive) | outcome [1]: inactive

Nc1ccccc1NC(=O)c1ccc(CNc2nccc(-c3cccnc3)n2)cc1
inhibition ([5]; at 0.5 µM): 42.2% (inactive) | inhibition [5, 21]: -27.8% | inhibition [5, 22]: 50.9% | inhibition [5, 23]: 96.3% | inhibition ([6]; at 0.5 µM): -11.6% (inactive) | inhibition [6, 24]: -25.1% | inhibition [6, 25]: 19.9% | inhibition ([7]; at 0.5 µM): 40.8% (inactive) | inhibition [7, 26]: 31.4% | inhibition [7, 27]: 76.7% | inhibition ([8]; at 0.5 µM): 27.8% (inactive) | inhibition [8, 28]: -18.3% | inhibition [8, 29]: -16.7% | inhibition ([9]; at 0.5 µM): 36.6% (inactive) | inhibition [9, 22]: 45.3% | inhibition [9, 23]: 98.8% | inhibition [10, 30]: 114% | inhibition ([10]; at 0.5 µM): 29.1% (inactive) | inhibition [10, 31]: 120% | inhibition [11]: 24.5% (inactive) | inhibition [11, 32]: 21.7% | inhibition [11, 33]: 17.1% | inhibition ([12]; at 0.5 µM): 66.9% (inactive) | inhibition [12, 34]: 49.6% | inhibition [12, 35]: 75.1% | inhibition ([12]; single agent, at 0.05 µM): 31.7% | inhibition ([12]; single agent, at 5 µM): 90.8%

Clc1ccc(COC(Cn2ccnc2)c2ccc(Cl)cc2Cl)c(Cl)c1 (configuration not stated)
survival [13]: 33.8 (inactive)

N#Cc1c(NC(=O)c2cccc3ccccc23)sc2c1CCCC2
liver cell % of control [2]: 69% | parasite % of control [2]: 217% (inactive) | percent of negative control (+Dex) [14]: 130% (inactive) | z-score [14]: 1.48 | z-score [15]: -1.07 (inactive) | z-score [16]: -1.04 (inactive)

Cc1ccc(F)c(NC(=O)Nc2ccc(-c3cccc4[nH]nc(N)c34)cc2)c1
liver cell % of control [2]: 57% and 72.1% and 102% | parasite % of control [2]: 112% (inactive) and 141% (inactive) and 35.1% (inactive)

Nc1nc(Nc2ccc(S(N)(=O)=O)cc2)nn1C(=O)c1c(F)cccc1F
liver cell % of control [2]: 60.7% and 62.5% and 90.9% | parasite % of control [2]: 8.09% (inactive) and 28.9% (inactive) and 97.5% (inactive)

COC(=O)c1ccc2c(C(=Nc3ccc(N(C)C(=O)CN4CCN(C)CC4)cc3)c3ccccc3)c(O)[nH]c2c1
liver cell % of control [2]: 156% and 81.4% and 93.4% | parasite % of control [2]: 197% (inactive) and 560% (inactive) and 349% (inactive)

C[C@H]1[C@H](O)O[C@@H]2O[C@@]3(C)CC[C@H]4[C@H](C)CC[C@@H]1[C@@]24OO3
remaining NAD [17]: 10 nM (inactive)

COc1ccc2c(c1)CC[C@@H]1[C@@H]2CC[C@]2(C)[C@@H](NCCCCCCN3C(=O)C=CC3=O)CC[C@@H]12
fold fluorescence [18]: 12.8 [at 107.6 µM] (inactive)

N#CCNC(=O)c1ccc(-c2ccnc(Nc3ccc(N4CCOCC4)cc3)n2)cc1
liver cell % of control [2]: 71.7% and 64% and 76% | parasite % of control [2]: 0.479% (inactive) and 0.449% (inactive) and 0.525% (active)

CC1(C)CCC2=C(O1)c1ccccc1C(=O)C2=O
period change [19]: -0.24 h (inactive) | inhibition [3]: -5% (inactive) | fluorescence ratio (interference) [4]: 1 (inactive) | fold fluorescence [18]: 9.76 [at 206.4 µM] (inactive) | outcome [1]: inactive | z-score [20]: -1.29 (inactive) | inhibition ([5]; at 0.5 µM): -13.2% (inactive) and 14.9% (inactive) | inhibition [5, 21]: -55.4% and -11.7% | inhibition [5, 22]: -25.3% and 44% | inhibition [5, 23]: 96.9% and 102% | inhibition ([6]; at 0.5 µM): -39.7% (inactive) and -32.9% (inactive) | inhibition [6, 24]: -38.5% and -7.72% | inhibition [6, 25]: -39.4% and -35% | inhibition ([7]; at 0.5 µM): -12.2% (inactive) and -9.16% (inactive) | inhibition [7, 26]: 5.55% and -5.28% | inhibition [7, 27]: -34.7% and -19.2% | inhibition ([8]; at 0.5 µM): 12.3% (inactive) and 6.12% (inactive) | inhibition [8, 28]: -2.17% and 7.32% | inhibition [8, 29]: -10.2% and -8.62% | inhibition ([9]; at 0.5 µM): -21.3% (inactive) and -12.9% (inactive) | inhibition [9, 22]: -28.3% and -6.61% | inhibition [9, 23]: 89.1% and 88.9% | inhibition [10, 30]: 128% and 124% | inhibition ([10]; at 0.5 µM): 0.6% (inactive) and 6.57% (inactive) | inhibition [10, 31]: 129% and 128% | inhibition [11]: 16.9% (inactive) and 14.6% (inactive) | inhibition [11, 32]: 23.9% and 15.8% | inhibition [11, 33]: 20.7% and 18.1% | inhibition ([12]; at 0.5 µM): 36.2% (inactive) and 22.6% (inactive) | inhibition [12, 34]: 33.7% and 14.6% | inhibition [12, 35]: 36.4% and 26.5% | inhibition ([12]; single agent, at 0.05 µM): -59.2% and -23.1% | inhibition ([12]; single agent, at 5 µM): 98.9% and 98.3%

COc1cc2ncnc(Nc3cccc(Cl)c3)c2cc1OC
period change [19]: 0.545 h (inactive) | survival [13]: 138 (inactive) | inhibition [3]: 0% (inactive) | fluorescence ratio (interference) [4]: 1 (inactive) | fold fluorescence [18]: 5.72 [at 142 µM] (inactive) | outcome [1]: inactive | z-score [20]: 1.23 (inactive)

CNc1nccc(-c2cccnc2Oc2cc(C(=O)Nc3cccc(C(F)(F)F)c3)ccc2C)n1
liver cell % of control [2]: 245% and 255% and 102% | parasite % of control [2]: 0.405% (inactive) and 0.413% (active) and 75.6% (inactive)

CC(C)=CCC/C(C)=C/CC/C(C)=C/CSc1ccccc1C(=O)O
period change [19]: -0.01 h (inactive)

Nc1ccn([C@@H]2O[C@H](CO)[C@@H](O)C2(F)F)c(=O)n1
z-score [20]: -1.98 (inactive)

CC(=O)Oc1cc2c(s1)CCN(C(C(=O)C1CC1)c1ccccc1F)C2 (configuration not stated)
remaining NAD [17]: 10 nM (inactive) | z-score [20]: -1.04 (inactive)

NC(=O)c1ccc(I)c([N+](=O)[O-])c1
inhibition ([5]; at 0.5 µM): -3.89% (inactive) and -33.7% (inactive) | inhibition [5, 21]: -3.85% and -20% | inhibition [5, 22]: -8.55% and -54.4% | inhibition [5, 23]: 14.7% and -8.48% | inhibition ([6]; at 0.5 µM): -9.77% (inactive) and -68.7% (inactive) | inhibition [6, 24]: 4.55% and -23.6% | inhibition [6, 25]: -0.612% and -98.1% | inhibition ([7]; at 0.5 µM): 2.12% (inactive) and -9.81% (inactive) | inhibition [7, 26]: 8.1% and -18.5% | inhibition [7, 27]: 1.77% and -5.96% | inhibition ([8]; at 0.5 µM): 4.39% (inactive) and -12.6% (inactive) | inhibition [8, 28]: -4.87% and -28.1% | inhibition [8, 29]: 4.41% and -26.6% | inhibition ([9]; at 0.5 µM): -3.62% (inactive) and -27.7% (inactive) | inhibition [9, 22]: 4.37% and -27.4% | inhibition [9, 23]: -55.7% and -23.8% | inhibition [10, 30]: 8.62% and -14.6% | inhibition ([10]; at 0.5 µM): 3.67% (inactive) and -21.5% (inactive) | inhibition [10, 31]: 11.7% and -8.59% | inhibition [11]: 13.4% (inactive) and -16.5% (inactive) | inhibition [11, 32]: 12.4% and -9.72% | inhibition [11, 33]: 18.2% and -4.93% | inhibition ([12]; at 0.5 µM): 3.31% (inactive) and -13.9% (inactive) | inhibition [12, 34]: -14.5% and -22.9% | inhibition [12, 35]: 10.2% and -9.34% | inhibition ([12]; single agent, at 0.05 µM): -40.1% and -19.9% | inhibition ([12]; single agent, at 5 µM): -12.7% and -3.93%
